# Inconclusive results are not listed. The source made the active and inactive calls. The calls were made as follows, unless noted: active = hit-call score of the fitted dose curve at least 0.9, where 1 is the maximum; inconclusive = response in the unintended direction; inactive = score below 0.9.
# Legend:
# [1] = read-out: UDP glucuronosyltransferase (UGT1A6), UGT1A6 (gene 54578); assay: LTEA_HepaRG_UGT1A6: Life Technologies and Expression Analysis (LTEA) Assay for UDP glucuronosyltransferase (UGT1A6) using HepaRG (AID 2283539; active = hit-call score of the fitted dose curve at least 0.9, where 1 is the maximum; inactive = score below 0.9); details: mRNA level, 48 h; actives raise or lower the signal
# Outline: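 HepaRG, 48 h post-plating switch to serum-free induction medium; chemical 48 h, 100 uM top, half-log x8, duplicate, 0.5% DMSO. Phenobarbital 1mM induction control. UGT1A6 mRNA by TaqMan qRT-PCR; gain/loss fit vs DMSO.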
# [2] = read-out: X-box binding protein 1 (XBP1), XBP1 (gene 7494); assay: LTEA_HepaRG_XBP1: Life Technologies and Expression Analysis (LTEA) Assay for X-box binding protein 1 (XBP1) using HepaRG (AID 2283540; active = hit-call score of the fitted dose curve at least 0.9, where 1 is the maximum; inactive = score below 0.9); details: mRNA level, 48 h; actives raise or lower the signal
# Outline: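 Transcript levels of XBP1, measured by qRT-PCR and normalised to three housekeeping genes, were fitted bidirectionally relative to 0.5% DMSO controls. Human HepaRG cells received eight-point half-log dilutions from 100 uM for 48 h.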
# [3] = TOX21_p53_BLA_p2_viability: Viability Assessment in the Tox21 HCT-116 p53 Agonism Beta-lactamase Assay, Phase 2 (AID 2283591);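 also: compound exposure lasted 16 h at 37 °C; actives lower the ATP signal meaning cytotoxicity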
# Outline: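 Cytotoxicity readout: CellTiter-Glo ATP luminescence, 30 min at room temperature, after the beta-lactamase read. Cells were HCT116 exposed 16 h at 37C to compounds pin-transferred at 217-fold dilution from DMSO stocks.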
# [4] = molecular target: Cellular tumor antigen p53 (Homo sapiens) (UniProt P04637); assay: TOX21_p53_BLA_p2_ratio: Tox21 HCT-116 p53 Agonism Beta-lactamase Assay, Ratio, Phase 2 (AID 2283592)
# Chain of Cellular tumor antigen p53 (Homo sapiens) (P04637 whole entry, looked up): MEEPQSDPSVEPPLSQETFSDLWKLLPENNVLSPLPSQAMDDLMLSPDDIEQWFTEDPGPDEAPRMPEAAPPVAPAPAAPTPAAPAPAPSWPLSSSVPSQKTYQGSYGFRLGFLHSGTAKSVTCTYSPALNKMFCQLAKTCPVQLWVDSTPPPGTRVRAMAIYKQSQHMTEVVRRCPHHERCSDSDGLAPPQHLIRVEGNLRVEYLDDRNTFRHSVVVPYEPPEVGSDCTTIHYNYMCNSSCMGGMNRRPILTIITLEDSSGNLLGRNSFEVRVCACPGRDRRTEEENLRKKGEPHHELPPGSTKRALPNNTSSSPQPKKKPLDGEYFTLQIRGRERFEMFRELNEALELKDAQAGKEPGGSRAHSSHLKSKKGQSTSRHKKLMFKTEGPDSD
# Outline: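 Plated HCT116 p53-bla cells (4000/well) received compound after 5 h, then 16 h at 37C/5% CO2. CCF4-AM added, 2 h RT. Ratio of 460 to 530 nm emission taken as the p53 reporter signal.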
# [5] = TOX21_p53_BLA_p4_viability: Viability Assessment in the Tox21 HCT-116 p53 Agonism Beta-lactamase Assay, Phase 4 (AID 2283597);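 also: hits lower the luminescence signal meaning cytotoxicity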
# Outline: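 Readout: ATP luminescence (CellTiter-Glo), measured 30 min after reagent addition at RT. The reagent followed a 2 h CCF4-AM incubation, and the cells had been exposed to compound for 16 h at 37C.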
# [6] = TOX21_p53_BLA_p5_viability: Viability Assessment in the Tox21 HCT-116 p53 Agonism Beta-lactamase Assay, Phase 5 (AID 2283600)
# Outline: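 Workflow: seed 4000 cells per well, wait 5 h, add compounds (DMSO, 217-fold dilution), incubate 16 h, load CCF4-AM 2 h, add CellTiter-Glo, read luminescence after 30 min.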
# [7] = Tanguay_ZF_120hpf_MORT_legacy: (Legacy) Oregon State University Tanguay Lab 120 Hour Post-fertilization zebrafish Assay for Mortality (AID 2283633);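 as to AC50: fitted as increase in binary mortality versus DMSO negative control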
# Outline: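 5D WT zebrafish, chorion removed 4 hpf; 1 embryo/well from 6 hpf; static exposure to 120 hpf, 28C, dark, sealed. Final DMSO 0.64%. Readout: binary mortality, brightfield, 24 + 120 hpf; DMSO as negative control.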
# [8] = Tanguay_ZF_120hpf_YSE_legacy: (Legacy) Oregon State University Tanguay Lab 120 Hour Post-fertilization zebrafish Assay for Yolk Sac Edema (AID 2283634);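 as to AC50: actives raise the incidence of yolk sac edema above the DMSO baseline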
# Outline: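 Dechorionate (pronase, 4 hpf) → place one 6 hpf embryo per well → static compound exposure, sealed and foil-covered, 28C, to 120 hpf → record yolk sac edema as present or absent. Final DMSO 0.64%.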
# [9] = Tanguay_ZF_120hpf_AXIS_legacy: (Legacy) Oregon State University Tanguay Lab 120 Hour Post-fertilization zebrafish Assay for Body Axis Malformation (AID 2283635);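 as to AC50: potency for an increased fraction of larvae scored with body axis malformation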
# Outline: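 Chorion is removed with pronase at 4 hpf, then single 6 hpf embryos are dosed (final DMSO 0.64%) and held statically at 28C in sealed, foil-covered plates. At 120 hpf body axis malformation is recorded as present or absent.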
# [10] = Tanguay_ZF_120hpf_EYE_legacy: (Legacy) Oregon State University Tanguay Lab 120 Hour Post-fertilization zebrafish Assay for Eye Malformation (AID 2283636);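 also: binary presence or absence of eye malformation scored by brightfield in 120 hpf larvae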
# Outline: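 Binary brightfield scoring of eye defects at 120 hpf after static exposure from 6 hpf of single pronase-dechorionated wild-type embryos (28C, 0.64% DMSO). Non-mortality endpoints omitted where embryos died; fit vs DMSO.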
# [11] = Tanguay_ZF_120hpf_SNOU_legacy: (Legacy) Oregon State University Tanguay Lab 120 Hour Post-fertilization zebrafish Assay for Snout Malformation (AID 2283637)
# Outline: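 Binary snout-malformation call at 120 hpf in wild-type 5D embryos, chorion removed by pronase, under static exposure from 6 hpf at 28C (0.64% DMSO). Embryos dying by 24 or 120 hpf excluded.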
# [12] = Tanguay_ZF_120hpf_JAW_legacy: (Legacy) Oregon State University Tanguay Lab 120 Hour Post-fertilization zebrafish Assay for Jaw Malformation (AID 2283638);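 as to AC50: active means more embryos with jaw malformation than DMSO controls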
# Outline: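 Steps: dechorionate 4 hpf embryos (pronase); plate 1/well at 6 hpf; add test chemical, 0.64% DMSO final; seal, cover, hold at 28C statically to 120 hpf; score jaw defect presence/absence microscopically. Dead embryos not scored.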
# [13] = Tanguay_ZF_120hpf_OTIC_legacy: (Legacy) Oregon State University Tanguay Lab 120 Hour Post-fertilization zebrafish Assay for Otic Vesicle Malformation (AID 2283639)
# Outline: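 Statically exposed wild-type 5D zebrafish embryos, kept sealed and dark at 28C through 120 hours post fertilization, were examined by brightfield microscopy for otic vesicle defects. Responses were recorded as present or absent and analysed relative to DMSO.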
# [14] = Tanguay_ZF_120hpf_PE_legacy: (Legacy) Oregon State University Tanguay Lab 120 Hour Post-fertilization zebrafish Assay for Pericardial Edema (AID 2283640);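 as to AC50: potency for increased incidence of pericardial edema versus DMSO baseline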
# Outline: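 Embryos from wild-type 5D adults were staged, then dosed in 0.64% DMSO. They were kept sealed in the dark at 28C until 120 hpf. Pericardial edema was then recorded as present or absent.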
# [15] = ATG_XTT_Cytotoxicity: Cytotoxicity Assessment in the Attagene TRANS-FACTORIAL HepG2 Assay (AID 2283584)
# Outline: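 Cells: human HepG2, transiently transfected with MRTU reporter constructs. Exposure 24 h. Readout: XTT, cell number. Baseline/neg ctrl DMSO; loss-of-signal scored.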
# [16] = molecular target: Cellular tumor antigen p53 (Homo sapiens) (UniProt P04637); assay: TOX21_p53_BLA_p3_ratio: Tox21 HCT-116 p53 Agonism Beta-lactamase Assay, Ratio, Phase 3 (AID 2283596)
# Outline: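 Cells were seeded at 4000/well, rested 5 h at 37C, then dosed with DMSO compound solutions (217-fold dilution) for 16 h. CCF4-AM substrate was loaded for 2 h at room temperature, and the 460/530 nm emission ratio was fitted for gain of signal versus DMSO.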
# [17] = molecular target: Cellular tumor antigen p53 (Homo sapiens) (UniProt P04637); assay: TOX21_p53_BLA_p5_ratio: Tox21 HCT-116 p53 Agonism Beta-lactamase Assay, Ratio, Phase 5 (AID 2283599)
# Outline: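 Beta-lactamase reporter ratio (blue 460 nm over green 530 nm, 405 nm excitation) after 2 h CCF4-AM loading, in HCT-116 cells exposed 16 h at 37 C to compounds pinned at 217-fold dilution. Increases relative to DMSO baseline scored.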
# [18] = molecular target: Cellular tumor antigen p53 (Homo sapiens) (UniProt P04637); assay: TOX21_p53_BLA_p4_ratio: Tox21 HCT-116 p53 Agonism Beta-lactamase Assay, Ratio, Phase 4 (AID 2283601)
# Outline: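 Signal is the blue/green (460nm/530nm) ratio of cleaved versus uncleaved CCF4-AM substrate, read after 2 h substrate loading. Cells were HCT116 carrying the p53-responsive beta-lactamase reporter, dosed 16 h at 37C, 5% CO2; CellTiter-Glo measured in parallel.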
# [19] = LTEA_HepaRG_LDH_cytotoxicity: Cytotoxicity Assessment in the Life Technologies and Expression Analysis (LTEA) Assay (AID 2283563)
# Outline: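 Cells were thawed and plated for 48 h. Medium was then replaced with serum-free induction medium. Chemicals (8 half-log points, maximum 100 uM, 0.5% DMSO) were added in duplicate for 48 h, after which spent medium was assayed for LDH.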
# [20] = TOX21_p53_BLA_p3_viability: Viability Assessment in the Tox21 HCT-116 p53 Agonism Beta-lactamase Assay, Phase 3 (AID 2283593);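 also: cells exposed to compound for 16 h before reading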
# Outline: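 Cellular ATP was quantified by CellTiter-Glo luminescence, read after 30 min at room temperature. Beforehand, HCT116 cells (4000/well) received compound 5 h post-seeding, 217-fold diluted from DMSO, then incubated 16 h at 37C.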
smiles,measurement,setting,value
CC(C)CCO,outcome,[1],inactive
same,outcome,[2],inactive
same,outcome,[3],inactive
same,outcome,[4],inactive
same,outcome,[5],inactive
same,outcome,[6],inactive
same,outcome,[7],inactive
same,outcome,[8],inactive
same,outcome,[9],inactive
same,outcome,[10],inactive
same,outcome,[11],inactive
same,outcome,[12],inactive
same,outcome,[13],inactive
same,outcome,[14],inactive
C=CC(=C)CCC=C(C)C,outcome,[1],inactive
same,outcome,[2],inactive
same,outcome,[15],inactive
same,outcome,[4],inactive
same,outcome,[16],inactive
same,outcome,[5],inactive
same,outcome,[17],inactive
same,outcome,[6],inactive
same,outcome,[18],inactive
same,outcome,[7],inactive
same,outcome,[9],inactive
same,outcome,[10],inactive
same,outcome,[11],inactive
same,outcome,[12],inactive
same,outcome,[13],inactive
same,outcome,[14],inactive
Cc1c(-c2cccnc2)c2ccccc2n1CCCCC(=O)O,outcome,[2],inactive
same,outcome,[19],inactive
same,outcome,[4],inactive
same,outcome,[17],inactive
same,outcome,[18],inactive
same,outcome,[7],inactive
same,outcome,[9],inactive
same,outcome,[10],inactive
same,outcome,[12],inactive
same,outcome,[13],inactive
same,outcome,[14],inactive
CC[C@H]1CC[C@H](NCc2cc3c(cc2OC)[C@H]2C[C@H]2C(=O)N3C)[C@H](c2ccccc2)N1,outcome,[2],inactive
same,outcome,[19],inactive
same,outcome,[4],inactive
same,outcome,[20],inactive
same,AC50,[16],13300 nM (active)
same,outcome,[18],inactive
same,outcome,[7],inactive
same,outcome,[9],inactive
same,outcome,[10],inactive
same,outcome,[11],inactive
same,outcome,[12],inactive
same,outcome,[13],inactive
same,outcome,[14],inactive
COCCOc1cc2cc(C(=O)NC3CCN(C(C)C)CC3)n(CC(=O)Nc3ccc(Cl)cn3)c2cn1,AC50,[2],12100 nM (active)
same,outcome,[5],inactive
same,outcome,[17],inactive
same,outcome,[6],inactive
same,outcome,[7],inactive
same,outcome,[8],inactive
same,outcome,[9],inactive
same,outcome,[10],inactive
same,outcome,[11],inactive
same,outcome,[12],inactive
same,outcome,[13],inactive
same,outcome,[14],inactive
CCC(C)(C)C(=O)O[C@H]1C[C@@H](C)C=C2C=C[C@H](C)[C@H](CC[C@@H]3C[C@@H](O)CC(=O)O3)[C@H]21,outcome,[2],inactive
same,outcome,[15],inactive
same,outcome,[4],inactive
same,AC50,[20],75700 nM (active)
same,outcome,[16],inactive
same,AC50,[5],46100 nM (active)
same,outcome,[17],inactive
same,outcome,[6],inactive
same,outcome,[18],inactive
same,AC50,[7],1450 nM (active)
same,AC50,[8],649 nM (active)
same,AC50,[9],671 nM (active)
same,AC50,[10],737 nM (active)
same,AC50,[11],796 nM (active)
same,AC50,[12],766 nM (active)
same,AC50,[13],747 nM (active)
same,AC50,[14],640 nM (active)
On1ccccc1=S,outcome,[2],inactive
same,outcome,[15],inactive
same,outcome,[4],inactive
same,outcome,[16],inactive
same,outcome,[5],inactive
same,outcome,[17],inactive
same,outcome,[18],inactive
same,outcome,[7],inactive
same,AC50,[8],41.3 nM (active)
same,AC50,[9],35.4 nM (active)
same,AC50,[11],206 nM (active)
same,outcome,[12],inactive
same,outcome,[13],inactive
same,AC50,[14],29.3 nM (active)
C1=CCCC=CCCC=CCC1,outcome,[2],inactive
same,outcome,[15],inactive
same,outcome,[5],inactive
same,outcome,[17],inactive
same,outcome,[18],inactive
same,outcome,[7],inactive
same,outcome,[8],inactive
same,outcome,[9],inactive
same,outcome,[10],inactive
same,outcome,[11],inactive
same,outcome,[12],inactive
same,outcome,[13],inactive
same,outcome,[14],inactive
